Screens: PubChem, several laboratories
NALP1 inh: NALP1 inflammasome inhibitors in reconstituted yeast, colorimetric, S. cerevisiae, triplicate retest | inhibition, % at 10 µM | AID 2071, 2009 | 0.61% of 280,000 active | S. cerevisiae NALP1/ASC/caspase-1 growth, X-gal OD620, 72 h; in the data active = inhibition mostly above about 24%, no sharp cut-off; inactive = mostly below about 32%
PERK inh: block of dimerizer-induced PERK translation repression, primary screen, PERK inhibitor project, CHO PERK-DD cells, SEAP luminescence, HTS | CHO PERK-DD fusion, SEAP luminescence translation reporter | 0.17% of 220,000 active | inhibition, % at 5.6 µM | Eukaryotic translation initiation factor 2-alpha kinase 3 (Homo sapiens), Q9NZJ5;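 active = inhibition above the mean inhibition of all tested compounds plus 3 SD, set separately per screening campaign, cut at about 2.9% in these data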;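 also: PERK kinase domain activated by AP20187 dimerizer at 100 nM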
Target sequence (Q9NZJ5 whole entry, looked up, the tested form may be a part): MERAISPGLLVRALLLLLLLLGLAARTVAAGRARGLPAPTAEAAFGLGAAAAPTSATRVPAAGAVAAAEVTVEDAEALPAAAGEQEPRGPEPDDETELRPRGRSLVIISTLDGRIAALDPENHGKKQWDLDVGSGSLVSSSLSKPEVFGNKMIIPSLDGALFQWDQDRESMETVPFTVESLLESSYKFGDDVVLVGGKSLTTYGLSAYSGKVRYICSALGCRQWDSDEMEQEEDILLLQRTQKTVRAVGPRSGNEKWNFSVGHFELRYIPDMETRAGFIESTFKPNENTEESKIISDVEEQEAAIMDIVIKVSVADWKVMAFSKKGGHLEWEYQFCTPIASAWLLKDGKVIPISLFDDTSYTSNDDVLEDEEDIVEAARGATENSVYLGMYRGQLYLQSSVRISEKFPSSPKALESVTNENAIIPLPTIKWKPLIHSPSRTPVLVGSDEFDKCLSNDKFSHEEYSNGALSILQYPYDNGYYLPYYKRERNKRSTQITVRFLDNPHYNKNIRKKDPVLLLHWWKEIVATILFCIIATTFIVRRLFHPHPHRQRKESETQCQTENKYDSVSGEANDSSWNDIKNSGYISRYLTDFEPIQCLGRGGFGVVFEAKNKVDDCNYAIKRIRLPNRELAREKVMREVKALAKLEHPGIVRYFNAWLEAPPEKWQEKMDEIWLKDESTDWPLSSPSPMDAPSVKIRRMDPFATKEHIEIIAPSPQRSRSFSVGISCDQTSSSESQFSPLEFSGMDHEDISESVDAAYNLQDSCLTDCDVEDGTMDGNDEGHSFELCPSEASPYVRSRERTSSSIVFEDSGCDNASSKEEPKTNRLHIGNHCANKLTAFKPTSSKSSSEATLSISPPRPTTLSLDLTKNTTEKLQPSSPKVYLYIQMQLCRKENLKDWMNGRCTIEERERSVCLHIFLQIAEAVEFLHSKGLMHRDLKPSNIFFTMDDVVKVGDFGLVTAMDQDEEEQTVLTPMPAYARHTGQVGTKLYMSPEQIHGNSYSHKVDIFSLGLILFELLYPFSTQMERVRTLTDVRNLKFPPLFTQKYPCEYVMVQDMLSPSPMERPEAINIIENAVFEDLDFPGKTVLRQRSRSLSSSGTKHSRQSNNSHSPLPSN
V-ATPase pH: regulators of yeast V-ATPase proton pumping, primary screen, pHLuorin cytosolic pH fluorescence | S. cerevisiae | response, % at 10 µM | 0.37% of 350,000 active; in the data active = response mostly above about 7.3%, no sharp cut-off; inactive = mostly below about 5.4%; also: actives read high
NLRP3 yeast inh: NALP3 inflammasome inhibitors in reconstituted yeast, primary screen, luminescence, uHTS | inhibition, % at 10 µM | 0.39% of 330,000 active | Yeast reconstituted NLRP3/ASC/caspase-1, beta-gal luminescence, 24 h;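 active = inhibition of 50% or more; inactive = inhibition below 50%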
Rce1 inhib: yeast Rce1p protease inhibitors, primary screen, biochemical, fluorescence, cell-free homogeneous; CAAX prenyl protease 2 (Saccharomyces cerevisiae (strain ATCC 204508 / S288c)), Q03530; yeast membranes, quenched prenylated peptide cleavage fluorescence; calls only; 0.27% of 290,000 active; AID 2563, 2010;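 active = fall in fluorescence gain of 50% or more versus controls, with final raw signal at or below 3038400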
CR mimetic SO: reduction of superoxide in aged yeast, primary screen, HTS | S. cerevisiae aged cells, superoxide DHE fluorescence; stronger effect = lower value | superoxide response (% of plate mean), % at 10 µM | 0.18% of 330,000 active | AID 2690, 2010;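 active = superoxide response under a set limit, about three screen SD below normal, cut at about 65% in these data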;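 also: yeast aged for seven days with compound at 30 °C before DHE staining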
NALP3 confirm: NALP3 inhibitors retested in yeast, confirmation, luminescence, single concentration | shares compounds with NLRP3 yeast inh | 81% of 1,300 active | yeast expressing human NALP3 | inhibition, % at 10 µM | AID 435006, 2010; in the data active = inhibition above about 48%
Casp1 ASC ctr: CASP1-PYCARD signaling inhibition in yeast, confirmatory test, counterassay for NLRP3 inhibitor program, one-dose; shares compounds with NLRP3 yeast inh; yeast expressing Caspase-1-ASC, luminescence counter screen; inhibition, % at 10 µM; 66% of 1,000 active; AID 488784, 2010
NALP3 yeast rt: NALP3 inhibitors in yeast, repeat test, confirmation, luminescence, single concentration, retest | AID 488794, 2010 | yeast expressing human NALP3, luminescence read-out | 53% of 1,000 active | shares compounds with NLRP3 yeast inh | inhibition, % at 10 µM
Of the large screens only hits and unclear results are named; the others gave an inactive call (follow-up assays come after a bar, where shown). Most compounds without a hit are left out; they make up all but 1.6% or so of the library. Rule as the data show it, unless noted: active = inhibition above about 50%; inactive = the rest.

O=C(NCCC1=CCCCC1)c1ccc([N+](=O)[O-])cc1	NLRP3 yeast inh 58 | NALP3 confirm inactive
CCOC(=O)N1C(=O)C2(CCCCC2)N(c2ccccc2Cl)C1=S	NLRP3 yeast inh 64 | NALP3 confirm 67 | Casp1 ASC ctr inactive | NALP3 yeast rt 51
CC(C)Oc1ccc2ccccc2c1CNC[C@H]1O[C@@H](n2ccc(N)nc2=O)[C@H](O)[C@@H]1O	none (no result: NALP1 inh, PERK inh, NLRP3 yeast inh, Rce1 inhib, CR mimetic SO)
COc1cccc(NS(=O)(=O)CC23CCC(CC2=O)C3(C)C)c1 (stereo unspecified)	none
CCCCCCCCCCCCCCCC[n+]1ccc(C(N)=O)cc1	NALP1 inh 96, NLRP3 yeast inh 53 (no result: Rce1 inhib) | NALP3 confirm inactive
Cc1cc(C)c2c(N)c3ccccc3nc2n1	none
O=S(=O)(c1ccc(F)c(F)c1)N1CCCCCCC1	none (no result: NALP1 inh, PERK inh, NLRP3 yeast inh, Rce1 inhib, CR mimetic SO)
COc1ccc(C(C)(C)C)cc1NC(=O)c1cncc(Br)c1	NLRP3 yeast inh 56 | NALP3 confirm 62 | Casp1 ASC ctr 58 | NALP3 yeast rt 55
Cc1cccc(NC(=O)c2nc[nH]c2C(=O)NC[C@H](C)O)c1	none (no result: NALP1 inh, PERK inh, NLRP3 yeast inh, Rce1 inhib, CR mimetic SO)
Cn1c(=O)n(C)c2cc(/C=N/NC(=O)c3ccc(Cl)cc3)ccc21	none (no result: NALP1 inh)
CC1(C)C[C@H](O)[C@]2(CO)CC[C@]3(C)C(=CCC4[C@@]5(C)CC[C@H](O)C(C)(C)C5CC[C@]43C)[C@@H]2C1 (stereo partly specified)	none (no result: NALP1 inh, PERK inh, Rce1 inhib)
Cc1c(C(=O)Nc2cc(F)cc(F)c2)cnn1-c1ccccc1	NLRP3 yeast inh 71 (no result: PERK inh) | NALP3 confirm 76 | Casp1 ASC ctr 76 | NALP3 yeast rt 70
CC(=O)O[C@H]1CC[C@@]2(C)C(CCC3C2CC[C@]2(C)OC(=O)CCC32)C1 (stereo partly specified)	NLRP3 yeast inh 60 | NALP3 confirm 58 | Casp1 ASC ctr 59 | NALP3 yeast rt inactive
Cc1ccc2c(=O)n3c(nc2c1)C(Cc1ccc(O)cc1)NC(=O)c1ccc(Cl)cc1-3 (stereo unspecified)	none (no result: NALP1 inh, PERK inh, V-ATPase pH, Rce1 inhib)
COc1ccc(COC(=O)CCCN=C2NS(=O)(=O)c3ccccc32)cc1F	none (no result: NALP1 inh, PERK inh, NLRP3 yeast inh, Rce1 inhib, CR mimetic SO)
COc1ccc(/C=C/C(=O)c2ccc([N+](=O)[O-])o2)cc1OC	NLRP3 yeast inh 50 (no result: NALP1 inh, PERK inh, V-ATPase pH, CR mimetic SO) | NALP3 confirm 54 | Casp1 ASC ctr 80 | NALP3 yeast rt 58
CC(CN1CCOCC1)OC(=O)CCc1ccccc1 (stereo unspecified)	none
CCc1cccc(NC(=S)N2CCC(c3ccccc3)C2)c1 (stereo unspecified)	NLRP3 yeast inh 51.6 | NALP3 confirm 56.0 | Casp1 ASC ctr 61.8 | NALP3 yeast rt inactive
CSc1ncnc2c1ncn2CCCNc1ccc(C)c(C)c1	none (no result: NALP1 inh, PERK inh, NLRP3 yeast inh, Rce1 inhib, CR mimetic SO)
O=C(NC1=NCCS1)c1ccccc1OCc1ccccc1Cl	NLRP3 yeast inh 96 | NALP3 confirm 99 | Casp1 ASC ctr 98 | NALP3 yeast rt 98
Cc1cccc(N(C)c2ccc3cc(S(=O)(=O)N4CCCC4)ccc3n2)c1	NLRP3 yeast inh 68 (no result: PERK inh) | NALP3 confirm 79 | Casp1 ASC ctr 75 | NALP3 yeast rt 58
